Data: PubChem BioAssay (NCI)
This is part of a sample that, as a whole, favours compounds with a hit. Of some 83,000 tested, about 20% had one in any assay.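 Cell lines were cultured in 96-well plates, exposed to a single compound concentration, and assessed for percent growth 48 hours later.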 A number with no mark means an inactive call. Activity calls are given as the source filed them. The calls were made as follows: active = growth percent below 10; inactive = the rest.

System: HL-60(TB) leukemia
Assay: NCI-60 one-dose screen, 48 h (100 = growth as untreated, 0 = no growth, -100 = all killed)
Details: 10 µM unless noted

| Structure (SMILES) | growth |
| --- | --- |
| Cc1cc2nc3c4cc(Cl)ccc4n(CCN(C)C)c3nc2cc1C | 20% |
| CC(=O)c1cc2c(N)c(C(=O)Nc3cccc(Cl)c3)sc2nc1C | 48.9% |
| COc1cc(C2C(C#N)=C(c3c[nH]c4ccccc34)Nc3nc(N)[nH]c(=O)c32)cc(OC)c1OC (stereo not drawn) | 42.1% |
| CC(=O)O[C@@]12CO[C@@H]1C[C@H](O)[C@@]1(C)C(=O)[C@H](O)C3=C(C)[C@@H](OC(=O)[C@H](O)[C@@H](NC(=O)OC(C)(C)C)c4ccccc4)C[C@@](O)([C@@H](OC(=O)c4ccccc4)C12)C3(C)C (stereo partly drawn) | -12.9% (active) |
| CNC(=O)c1cc(Oc2cccc3nc(Nc4ccc(F)c(Cl)c4)ccc23)ccn1 | 31.1% |
| Cc1cc(C)c(S(=O)(=O)/N=c2/n(-c3ccccc3)nc3n2CCN3C2=NCCN2)c(C)c1 | 82.8% |
| CNC(=O)NCC1OC(n2cnc3c(NC(=O)Nc4ccccc4)ncnc32)C2OC(=O)CC12 (stereo not drawn) | 82.7% |
| O=C(CI)NC(=O)NC(=O)NCc1ccccc1 | -10.5% (active) |
| C1C[S+]2CC[S+]1CC2 | 111% |
| C=C(c1ccc(N(C)C)cc1)c1ccc(N(C)C)cc1 | -6.12% (active) |
| N#C/C(=C\c1ccc(-c2ccccc2F)o1)c1nc(-c2ccco2)cs1 | 91.2% |
| CC(C)[N+](C)(CCOC(COc1ccccc1)COc1ccccc1)C(C)C | 30.7% |
| COc1cc(-c2cc(-c3ccc(Nc4nc(Nc5ccccc5)nc(Nc5ccc(Cl)cc5)n4)cc3)nc(N)n2)cc(OC)c1OC | 96.8% |
